Compound activity (PubChem)
RmlCD inh mix: RmlC and RmlD coupled enzyme inhibitors, primary screen, biochemical, 384-well, compound mixtures, retest; AID 1532, 2009; inhibition, % at 5.5 µM; RmlC/RmlD coupled enzyme inhibition, 384-well mixture HTS; 110,000 tested, 0.39% active; in the data active = inhibition above about 30%, passing the limit was not always enough; inconclusive = no clear call, values can overlap the other calls
HIV RNase H inh-1: HIV-1 RT RNase H inhibitors, primary screen, biochemical, fluorescence; RT-RNase H RNA/DNA duplex cleavage; Gag-Pol polyprotein (Human immunodeficiency virus type 1 group M subtype B (isolate …; inhibition, % at 10 µM; 65,000 tested, 1.9% active; in the data active = inhibition above about 50%
HIV RNase H inh-2: HIV-1 RT RNase H inhibitors, retest, confirmation, biochemical | shares compounds with HIV RNase H inh-1 | Recombinant RT RNase H, fluorescent RNA/DNA duplex cleavage | inhibition, % at 10 µM | 1,000 tested, 39% active | AID 651, 2007; in the data active = inhibition above about 48%; inconclusive = no clear call, values can overlap the other calls
* hit, by the source's call. The full list was thinned out, with hits kept by preference.

What do the screens show for `O=C(Nc1ccc(NC(=S)NC(=O)C(c2ccccc2)c2ccccc2)cc1)c1ccccc1`?
RmlCD inh mix: 12.6

Results for COc1ccccc1-c1nnc(NC(=O)c2ccc(S(=O)(=O)N(C)C)cc2)o1 ?
RmlCD inh mix: 6.1; HIV RNase H inh-1: 2.5

How did CC(CC(=O)Nc1nncs1)c1ccccc1 (configuration not stated) do in these assays?
RmlCD inh mix: 7.8

Results for CCCn1c(SCC(=O)N2CCN(S(=O)(=O)c3ccc(Cl)cc3)CC2)n[nH]c1=O ?
RmlCD inh mix: -13.1; HIV RNase H inh-1: -16.4

What do the screens show for `COCOc1cc(O)c(C(=O)/C=C/c2ccccc2)c(OCOC)c1`?
RmlCD inh mix: 6.6

Results for COC(=O)c1cc(NC(=O)Cc2ccccc2[N+](=O)[O-])cc(C(=O)OC)c1 ?
RmlCD inh mix: 5.3

What do the screens show for `CCCn1cc(NC(=O)c2cc(-c3ccccc3)on2)cn1`?
RmlCD inh mix: 7.8

What do the screens show for `CC(=O)Nc1ccc(C(=O)OCC(=O)N(Cc2ccccc2)C(C)(C)C)cc1`?
RmlCD inh mix: -30.1

How did Cc1cc(C)cc(NC(=S)NCCN2CCOCC2)c1 do in these assays?
RmlCD inh mix: -7.2

How did Cc1ccc(N(C(C)C(=O)N2CCCCC2)S(C)(=O)=O)cc1C (configuration not stated) do in these assays?
RmlCD inh mix: 6.3; HIV RNase H inh-1: -53.1

How did CCOc1ccccc1N1CCN(c2nc3ccccc3nc2C(C#N)C(=O)OC)CC1 (configuration not stated) do in these assays?
RmlCD inh mix: 8.1; HIV RNase H inh-1: 5.7

Results for O=C(COc1ccc(Cl)cc1)Nc1nnc(-c2ccc3c(c2)CCCC3)o1 ?
RmlCD inh mix: 0.0; HIV RNase H inh-1: 87.5*; HIV RNase H inh-2: 67.3*

How did Cc1cccn2cc(-c3ccc(NC(=O)Cc4ccccc4)cc3)nc12 do in these assays?
RmlCD inh mix: 7.2

How did CCCC/C=C/C(NC(=O)c1ccc(C(=O)OC)cc1)c1ccccc1 (configuration not stated) do in these assays?
RmlCD inh mix: 31.0

What do the screens show for `C/C(N)=C(/C#N)C(=O)CSc1nnc(Nc2cccc(C)c2C)s1`?
RmlCD inh mix: -7.1; HIV RNase H inh-1: -0.4

How did COc1cc(-c2nnc3sc(Cc4ccc(Cl)cc4)nn23)cc(OC)c1OC do in these assays?
HIV RNase H inh-1: 56.4*; HIV RNase H inh-2: 91.6*

How did CC1(C)Cc2c(C#N)c(N)sc(=S)c2CO1 do in these assays?
RmlCD inh mix: 8.9; HIV RNase H inh-1: 82.2*; HIV RNase H inh-2: 40.2

How did Cc1cc2sc(C(=O)O)c(C)c2s1 do in these assays?
RmlCD inh mix: -9.0

What do the screens show for `CCCc1nnc(NC(=O)Cn2c(=O)sc3ccccc32)s1`?
RmlCD inh mix: -6.7; HIV RNase H inh-1: 76.5*; HIV RNase H inh-2: 17.8

Results for CCCCCn1c(=O)c(C(=O)NCc2ccncc2)c(O)c2ccccc21 ?
RmlCD inh mix: 4.0; HIV RNase H inh-1: 82.7*; HIV RNase H inh-2: 56.8*

Results for Clc1cc(Cl)cc(Nc2ncn[nH]2)c1 ?
RmlCD inh mix: -2.3

How did COc1ccc(CCn2c(=N)c(C#N)cc3c(=O)n4ccccc4nc32)cc1 do in these assays?
HIV RNase H inh-1: 54.7*; HIV RNase H inh-2: 53.4

How did CC(O)Cc1cn([C@@H](CCCCNC(=O)OC(C)(C)C)C(=O)N2CCN(C(=O)OC(C)(C)C)CC2)nn1 (some centres not stated) do in these assays?
RmlCD inh mix: -11.1

Results for CCN(CC)C(=O)c1sc2nc(N3CCOCC3)c3c(c2c1N)CCCC3 ?
RmlCD inh mix: -90.2

Results for Cc1cc(NCCN2CCOCC2)n2nc(C)c(-c3ccccc3)c2n1 ?
RmlCD inh mix: 29.7; HIV RNase H inh-1: -0.3

What do the screens show for `C#C[C@]1(O)CCC2C3CCC4=Cc5oncc5CC4(C)C3CCC21C` (some centres not stated)?
RmlCD inh mix: 2.5

What do the screens show for `Cc1cc(C)c2c(=O)n(CC(=O)N3CCC(Cc4ccccc4)CC3)sc2n1`?
HIV RNase H inh-1: 78.6*; HIV RNase H inh-2: 10.4

How did Cc1cc(O)c(C(C)C)cc1N=C1CSC(=O)N1 do in these assays?
RmlCD inh mix: 8.4; HIV RNase H inh-1: 66.9*; HIV RNase H inh-2: inconclusive
